How the values were obtained:
Assay in all cases: PBM binding z-score (relative to random genomic background probes); higher = stronger binding; sequences stand for … in GC…GCGATTGACAGCGTAGAATGAAGG
[1] = tested on: FXR:RXRa (NR concentration 270 nM, RXRa partner concentration 90 nM)
Summary of the method: (§1)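 Binding z-scores were set against random background probes. The data came from custom Agilent 4×180K protein-binding microarrays carrying double-stranded probes with 34-nt variable regions, incubated 1 h with ligand-free nuclear receptor dimers. Partner-specific antibodies detected binding, and scanned fluorescence was regression-normalized.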

[2] = tested on: LXRa:RXRa (NR concentration 270 nM, RXRa partner concentration 90 nM)
Summary of the method: as §1

[3] = tested on: LXRa homodimer (NR concentration 270 nM)
Summary of the method: as §1

[4] = tested on: LXRb:RXRa (NR concentration 270 nM, RXRa partner concentration 90 nM)
Summary of the method: as §1

[5] = tested on: LXRb homodimer (NR concentration 270 nM)
Summary of the method: as §1

[6] = tested on: PPARa:RXRa (NR concentration 270 nM, RXRa partner concentration 90 nM)
Summary of the method: as §1

[7] = tested on: PPARg:RXRa (NR concentration 180 nM, RXRa partner concentration 90 nM)
Summary of the method: as §1

[8] = tested on: PPARg:RXRa 270nM:90nM, anti-RXR (NR concentration 270 nM, RXRa partner concentration 90 nM)
Summary of the method: as §1

[9] = tested on: PPARg:RXRa 30nM:10nM, anti-RXR (NR concentration 30 nM, RXRa partner concentration 10 nM)
Summary of the method: as §1

[10] = tested on: PPARg:RXRa 90nM:30nM, anti-RXR (NR concentration 90 nM, RXRa partner concentration 30 nM)
Summary of the method: as §1

[11] = tested on: PPARg:RXRa DBDmut IVT, anti-RXR (DBD mutation: RXRa K156A/R161A, NR concentration 270 nM, RXRa partner concentration 90 nM)
Summary of the method: as §1

[12] = tested on: PPARg:RXRa IVT, anti-PPARg (NR concentration 270 nM, RXRa partner concentration 90 nM)
Summary of the method: as §1

[13] = tested on: PPARg DBDmut:RXRa IVT, anti-PPARg (DBD mutation: PPARg1 K132A/R137A, NR concentration 270 nM, RXRa partner concentration 90 nM)
Summary of the method: as §1

[14] = tested on: PPARg DBDmut IVT, anti-PPARg (DBD mutation: PPARg1 K132A/R137A, NR concentration 270 nM)
Summary of the method: as §1

[15] = tested on: PPARg homodimer (NR concentration 180 nM)
Summary of the method: as §1

[16] = tested on: PXR:RXRa (NR concentration 270 nM, RXRa partner concentration 90 nM)
Summary of the method: as §1

[17] = tested on: PXR homodimer (NR concentration 270 nM)
Summary of the method: as §1

[18] = tested on: RARa:RXR (NR concentration 270 nM, RXRa partner concentration 90 nM)
Summary of the method: as §1

[19] = tested on: RARa homodimer (NR concentration 270 nM)
Summary of the method: as §1

[20] = tested on: RARb:RXRa (NR concentration 270 nM, RXRa partner concentration 90 nM)
Summary of the method: as §1

Sequence | PBM binding z-score [1] | PBM binding z-score [2] | PBM binding z-score [3] | PBM binding z-score [4] | PBM binding z-score [5] | PBM binding z-score [6] | PBM binding z-score [7] | PBM binding z-score [8] | PBM binding z-score [9] | PBM binding z-score [10] | PBM binding z-score [11] | PBM binding z-score [12] | PBM binding z-score [13] | PBM binding z-score [14] | PBM binding z-score [15] | PBM binding z-score [16] | PBM binding z-score [17] | PBM binding z-score [18] | PBM binding z-score [19] | PBM binding z-score [20]
CAAAGTAGGTCACAGAGGTCAAAGTCCGTGCGTA | 7.06 | 6.7 | 7.7 | 6.5 | 2.52 | 6.75 | 10.4 | 8.33 | 7.56 | 8.58 | 8.54 | 8.94 | 1.99 | 2.62 | 4.88 | 6.71 | 10.8 | 7.4 | 2.67 | 5.14
TCATACAGGTAAAAGGTGAAAGTCGGTGTGGTAA | 1.87 | 1.87 | -0.0272 | 2.18 | 0.661 | 4.39 | 6.38 | 6.45 | 5.73 | 7.08 | 3.28 | 3.68 | 0.157 | 1.18 | 1.6 | 1.83 | 0.448 | 3.13 | 1.16 | 2.1
TCTTATAGATCAAAGGTTAAGAAAGCCGAAGCCT | 2.06 | 2.39 | 0.368 | 2.31 | -0.12 | 4.55 | 7.79 | 7.92 | 7.61 | 9.15 | 2.07 | 3.14 | 0.659 | 0.755 | 2.4 | 2.41 | 0.154 | 3.82 | 0.262 | 2.06
TAAGACAGGTGAAGGTAACTCAGGTACGCAGTCG | 0.669 | 1.42 | 0.116 | 0.904 | 1.51 | 0.916 | 1.01 | 1.38 | 1.67 | 1.57 | 0.644 | 1.64 | 0.53 | 0.465 | 0.394 | 0.257 | 0.588 | 0.526 | 0.631 | 1.51
TCTCGGAGGACACGAAGGTCAGAACTTTCCAGAG | 0.92 | 1.16 | 0.605 | 1.31 | -0.708 | 1.69 | 0.527 | 1.59 | 2.55 | 1.96 | 1.69 | 0.656 | 0.251 | -1.14 | 1.13 | 1.84 | 1.09 | 1.81 | 0.264 | 3.08
AGAAAGAGGTTATACGTAGATCAGGGAAGAAAGT | 3.01 | 2.51 | 0.203 | 2.19 | 0.538 | 3.37 | 1.84 | 1.7 | 0.807 | 1.23 | 1.97 | 1.35 | 0.646 | 0.799 | 0.915 | 1.54 | 0.627 | 2.07 | 1.16 | 2.08
GCGACTGGGGCAAAGCAGGTTATCATAAGGTTGG | 0.502 | 0.29 | -0.027 | 0.318 | -0.831 | 1.41 | 1.29 | 1.17 | -0.476 | 0.229 | 4.56 | 3.61 | -0.685 | -0.693 | -0.345 | 0.44 | -0.841 | 0.549 | -0.943 | 0.894
ATATGTAGGTTATCGGGTTATTCAGTTTGCGCAT | 1.49 | 1.81 | 1.11 | 2.23 | 1.29 | 3.81 | 6.03 | 4.99 | 2.41 | 4.37 | 7.05 | 7.32 | 2.24 | 2.13 | 2.36 | 1.88 | 1.38 | 1.79 | 2.46 | 1.11
CGAACTATGTCAGAACAGGACAGTGAAGGATGAT | 0.0056 | -0.347 | -0.162 | -0.473 | 0.636 | 0.0465 | 0.811 | 0.229 | 0.135 | -0.000779 | 1.99 | 1.16 | 0.888 | 0.9 | 0.278 | -0.225 | 0.0805 | 0.0752 | 0.625 | 0.461
TCTTGTAGATCGGCAGGTTAAGAAAGCTGGCCAA | 0.24 | 0.472 | -0.48 | 0.25 | -0.432 | 0.736 | -0.656 | 1.28 | 2.42 | 2.02 | 1.25 | 0.377 | -0.018 | -0.268 | 0.0916 | 0.349 | -0.293 | 0.55 | -0.734 | 0.257
ATACCAAGGTGATCGTGGGGTCGTTGATACTAAC | 1.56 | 1.27 | 0.187 | 2.56 | 0.143 | 2.42 | 0.805 | 0.876 | 0.0671 | 0.468 | 0.765 | 1.54 | 0.837 | 0.583 | 1.5 | 3.05 | 1.11 | 2.65 | 0.577 | 1.33
GCTAGTTGGTCAGTAAAAGGTCACAGACCGGTCG | 3.72 | 4.57 | 4.2 | 4.1 | 0.607 | 5.07 | 3.41 | 4.95 | 2.71 | 4.5 | 1.25 | 3.03 | -0.272 | 0.44 | 3.83 | 4.92 | 1.24 | 6.32 | 1.97 | 4.51
CCTTACGGGGCACTCCAGGTTATAGCATCGGAGT | 0.717 | 5.05 | 0.548 | 1.13 | -0.636 | 0.679 | 0.305 | 0.0783 | -0.441 | -0.274 | 0.818 | 0.578 | -0.912 | -1.1 | 0.148 | 0.683 | -0.195 | 0.828 | -0.55 | 1.05
